# Measurements as given in PubChem BioAssay (Tox21).
# Unmarked numbers belong to inactive results. Inconclusive results are not listed. Entries that show only a call come without a potency. Activity calls are given as the source filed them. The call rests on the fitted dose curve; in most records, active means well fitted curve in the direction sought with a large enough effect in the repeat runs; inconclusive means weak or mixed curves; inactive means no such curve, though single readings can be large; an effect the other way counts as inactive or inconclusive.
# Key:
# [1] = A CellTox Green Cytotoxicity Assay to monitor cytotoxicity in HEK293 cells - 40 hour (AID 1224871); further: nearly all actives have a fitted effect of over 45% in size
# Summary of the method: (§1)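 Cytotoxicity was tracked continuously in HEK293 cells by a DNA-binding dye excluded from viable cells. Compounds were transferred in DMSO 5 h after seeding; fluorescence was recorded at intervals up to 40 h.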
# [2] = qHTS RealTime-Glo MT Cell Viability Assay in HEK293 cells - 16 hour (AID 1224872); further: top concentration of the series differs between compounds; nearly all actives have a fitted effect of over 50% in size
# Summary of the method: (§2)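 HEK293 cells were seeded at 600 cells/well together with NanoLuc luciferase and cell-permeant prosubstrate, preincubated 5 h at 37 C/5% CO2, then given compound in DMSO by pintool. Luminescence from viable-cell prosubstrate reduction was read repeatedly over 40 h.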
# [3] = qHTS RealTime-Glo MT Cell Viability Assay in HepG2 cells - 8 hour (AID 1224873); further: nearly all actives have a fitted effect of over 55% in size
# Summary of the method: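 HepG2 cells (600/well) mixed with RealTime-Glo MT reagent, settled 5 h at 37 C/5% CO2 before compound addition. Nonlytic NanoLuc luminescence from viable-cell prosubstrate reduction read repeatedly during 40 h treatment at 37 C.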
# [4] = qHTS RealTime-Glo MT Cell Viability Assay in HEK293 cells - 40 hour (AID 1224874); details: RealTime-Glo luminescence; max response: hits give low values; further: nearly all actives have a fitted effect of over 50% in size
# Summary of the method: (§3)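 Nonlytic bioluminescent viability monitoring. HEK293 at 600 cells/well with reagent; 5 h settle; compound transfer by pintool; plates held at 37 C and read at set time points.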
# [5] = A CellTox Green Cytotoxicity Assay to monitor cytotoxicity in HEK293 cells - 24 hour (AID 1224875); further: series mostly up to about 77 µM; nearly all actives have a fitted effect of over 45% in size
# Summary of the method: as §1
# [6] = A CellTox Green Cytotoxicity Assay to monitor cytotoxicity in HepG2 cells - 16 hour (AID 1224876); further: nearly all actives have a fitted effect of over 45% in size
# Summary of the method: (§4)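 Real-time, homogeneous cytotoxicity readout: dead-cell DNA staining by CellTox Green in HepG2 monolayers, fluorescence measured at timed intervals up to 40 h of continuous compound exposure.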
# [7] = qHTS RealTime-Glo MT Cell Viability Assay in HepG2 cells - 32 hour (AID 1224877); further: nearly all actives have a fitted effect of over 55% in size
# Summary of the method: (§5)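 HepG2 cells were seeded at 600 cells/well together with NanoLuc luciferase and a cell-permeant prosubstrate, preincubated 5 h at 37 C/5% CO2, then pin-dosed with compounds in DMSO. Nonlytic luminescence from viable cells was read at each time point.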
# [8] = A CellTox Green Cytotoxicity Assay to monitor cytotoxicity in HepG2 cells - 24 hour (AID 1224878); further: nearly all actives have a fitted effect of over 45% in size
# Summary of the method: as §4
# [9] = A CellTox Green Cytotoxicity Assay to monitor cytotoxicity in HepG2 cells - 40 hour (AID 1224879); further: nearly all actives have a fitted effect of over 40% in size
# Summary of the method: as §4
# [10] = qHTS RealTime-Glo MT Cell Viability Assay in HEK293 cells - 0 hour (AID 1224880)
# Summary of the method: as §3
# [11] = A CellTox Green Cytotoxicity Assay to monitor cytotoxicity in HEK293 cells - 32 hour (AID 1224881); further: nearly all actives have a fitted effect of over 40% in size
# Summary of the method: as §1
# [12] = A CellTox Green Cytotoxicity Assay to monitor cytotoxicity in HepG2 cells - 0 hour (AID 1224882); further: nearly all actives have a fitted effect of over 35% in size
# Summary of the method: as §4
# [13] = A CellTox Green Cytotoxicity Assay to monitor cytotoxicity in HepG2 cells - 32 hour (AID 1224883); further: nearly all actives have a fitted effect of over 50% in size
# Summary of the method: as §4
# [14] = qHTS RealTime-Glo MT Cell Viability Assay in HepG2 cells - 16 hour (AID 1224885); further: nearly all actives have a fitted effect of over 50% in size
# Summary of the method: as §5
# [15] = qHTS RealTime-Glo MT Cell Viability Assay in HEK293 cells - 24 hour (AID 1224886)
# Summary of the method: as §2
# [16] = qHTS RealTime-Glo MT Cell Viability Assay in HEK293 cells - 8 hour (AID 1224887)
# Summary of the method: as §3
# [17] = A CellTox Green Cytotoxicity Assay to monitor cytotoxicity in HEK293 cells - 16 hour (AID 1224888); further: nearly all actives have a fitted effect of over 35% in size
# Summary of the method: as §1
# [18] = qHTS RealTime-Glo MT Cell Viability Assay in HepG2 cells - 0 hour (AID 1224889); further: nearly all actives have a fitted effect of over 50% in size; further: potency means the concentration at half of the fitted maximal effect
# Summary of the method: as §5
# [19] = A CellTox Green Cytotoxicity Assay to monitor cytotoxicity in HepG2 cells - 8 hour (AID 1224890); further: nearly all actives have a fitted effect of over 45% in size
# Summary of the method: as §4
# [20] = A CellTox Green Cytotoxicity Assay to monitor cytotoxicity in HEK293 cells - 8 hour (AID 1224884); further: nearly all actives have a fitted effect of over 35% in size
# Summary of the method: as §1
structure (smiles),measurement,setting,value
c1ccoc1,Potency,[1],inactive
same,Potency,[2],inactive
same,Potency,[3],inactive
same,max response,[4],-1.82%
same,Potency,[5],inactive
same,Potency,[6],inactive
same,Potency,[7],inactive
same,Potency,[8],inactive
same,Potency,[9],inactive
same,Potency,[10],inactive
same,Potency,[11],inactive
same,Potency,[12],inactive
same,Potency,[13],inactive
same,Potency,[14],inactive
same,Potency,[15],inactive
same,Potency,[16],inactive
same,Potency,[17],inactive
same,Potency,[18],inactive
same,Potency,[19],inactive
CCCCCC[N+](=O)[O-],Potency,[1],inactive
same,Potency,[2],inactive
same,Potency,[3],inactive
same,max response,[4],4.3%
same,Potency,[5],inactive
same,Potency,[6],inactive
same,Potency,[7],inactive
same,Potency,[8],inactive
same,Potency,[9],inactive
same,Potency,[10],inactive
same,Potency,[11],inactive
same,Potency,[12],inactive
same,Potency,[13],inactive
same,Potency,[14],inactive
same,Potency,[15],inactive
same,Potency,[16],inactive
same,Potency,[17],inactive
same,Potency,[18],inactive
same,Potency,[19],inactive
C=CCOC(C)=O,Potency,[1],inactive
same,Potency,[2],inactive
same,Potency,[3],inactive
same,max response,[4],-6.55%
same,Potency,[5],inactive
same,Potency,[6],inactive
same,Potency,[7],inactive
same,Potency,[8],inactive
same,Potency,[9],inactive
same,Potency,[10],inactive
same,Potency,[11],inactive
same,Potency,[12],inactive
same,Potency,[13],inactive
same,Potency,[14],inactive
same,Potency,[15],inactive
same,Potency,[17],inactive
same,Potency,[18],12.1 µM (active)
same,Potency,[19],inactive
COc1nn(CSP(=S)(OC)OC)c(=O)s1,Potency,[1],inactive
same,Potency,[2],inactive
same,Potency,[3],inactive
same,max response,[4],-3.23%
same,Potency,[5],inactive
same,Potency,[6],inactive
same,Potency,[7],inactive
same,Potency,[10],inactive
same,Potency,[11],inactive
same,Potency,[12],inactive
same,Potency,[20],inactive
same,Potency,[14],inactive
same,Potency,[15],inactive
same,Potency,[16],inactive
same,Potency,[17],inactive
same,Potency,[18],inactive
same,Potency,[19],inactive
CCOP(=S)(Oc1ccc([N+](=O)[O-])cc1)c1ccccc1 (stereo unspecified),Potency,[1],inactive
same,Potency,[2],inactive
same,Potency,[3],inactive
same,max response,[4],9.18%
same,Potency,[5],inactive
same,Potency,[6],inactive
same,Potency,[7],inactive
same,Potency,[8],inactive
same,Potency,[9],inactive
same,Potency,[10],inactive
same,Potency,[11],inactive
same,Potency,[12],inactive
same,Potency,[13],inactive
same,Potency,[20],inactive
same,Potency,[14],inactive
same,Potency,[15],inactive
same,Potency,[17],inactive
same,Potency,[18],inactive
ClCCCCBr,Potency,[1],inactive
same,Potency,[2],inactive
same,Potency,[3],inactive
same,max response,[4],-9.07%
same,Potency,[5],inactive
same,Potency,[6],inactive
same,Potency,[7],inactive
same,Potency,[8],inactive
same,Potency,[9],inactive
same,Potency,[10],inactive
same,Potency,[11],inactive
same,Potency,[12],inactive
same,Potency,[13],inactive
same,Potency,[14],inactive
same,Potency,[15],inactive
same,Potency,[16],inactive
same,Potency,[17],inactive
same,Potency,[19],inactive
C[N+](C)(C)CCCl,Potency,[1],inactive
same,Potency,[2],inactive
same,Potency,[3],inactive
same,max response,[4],21.2%
same,Potency,[5],inactive
same,Potency,[6],inactive
same,Potency,[7],inactive
same,Potency,[8],inactive
same,Potency,[9],inactive
same,Potency,[10],inactive
same,Potency,[11],inactive
same,Potency,[12],inactive
same,Potency,[13],inactive
same,Potency,[20],inactive
same,Potency,[14],inactive
same,Potency,[15],inactive
same,Potency,[17],inactive
same,Potency,[18],inactive
same,Potency,[19],inactive
NS(=O)(=O)C(F)(F)C(F)(F)C(F)(F)C(F)(F)C(F)(F)C(F)(F)C(F)(F)C(F)(F)F,Potency,[1],inactive
same,Potency,[2],inactive
same,Potency,[3],inactive
same,max response,[4],-4.36%
same,Potency,[5],inactive
same,Potency,[6],inactive
same,Potency,[7],inactive
same,Potency,[10],inactive
same,Potency,[11],inactive
same,Potency,[12],inactive
same,Potency,[20],inactive
same,Potency,[14],inactive
same,Potency,[15],inactive
same,Potency,[16],inactive
same,Potency,[17],inactive
same,Potency,[18],inactive
same,Potency,[19],inactive
Clc1cccc(SC2CCNCC2)n1,Potency,[1],inactive
same,Potency,[2],inactive
same,Potency,[3],inactive
same,max response,[4],1.39%
same,Potency,[5],inactive
same,Potency,[6],inactive
same,Potency,[8],inactive
same,Potency,[9],inactive
same,Potency,[10],inactive
same,Potency,[11],inactive
same,Potency,[12],inactive
same,Potency,[13],inactive
same,Potency,[20],inactive
same,Potency,[14],inactive
same,Potency,[15],inactive
same,Potency,[16],inactive
same,Potency,[17],inactive
same,Potency,[18],inactive
same,Potency,[19],inactive
c1cc2ccc3cccc4ccc(c1)c2c34,Potency,[1],inactive
same,Potency,[2],inactive
same,Potency,[3],inactive
same,max response,[4],-0.186%
same,Potency,[5],inactive
same,Potency,[6],inactive
same,Potency,[7],inactive
same,Potency,[8],inactive
same,Potency,[10],inactive
same,Potency,[11],inactive
same,Potency,[12],inactive
same,Potency,[20],inactive
same,Potency,[14],inactive
same,Potency,[15],inactive
same,Potency,[16],inactive
same,Potency,[17],inactive
same,Potency,[19],inactive
CCN(C)N=O,Potency,[1],inactive
same,Potency,[2],inactive
same,Potency,[3],inactive
same,max response,[4],2.13%
same,Potency,[5],inactive
same,Potency,[6],inactive
same,Potency,[7],inactive
same,Potency,[8],inactive
same,Potency,[9],inactive
same,Potency,[10],inactive
same,Potency,[11],inactive
same,Potency,[12],inactive
same,Potency,[13],inactive
same,Potency,[20],inactive
same,Potency,[14],inactive
same,Potency,[15],inactive
same,Potency,[17],inactive
CO[C@@H]1[C@H](OC(=O)NC(=O)CCl)CC[C@]2(CO2)[C@H]1[C@@]1(C)O[C@@H]1CC=C(C)C,cytotoxicity increase,[1],-0.615% [at 15.8 µM]
same,"activity change, negative = cytotoxicity",[2],13.2% [at 15.8 µM]
same,"viability change, negative = cytotoxic",[3],-0.3% [at 15.8 µM]
same,max response,[4],1.55%
same,activity change,[5],"-10.2% [at 15.8 µM, hits give high values]"
same,cytotoxicity increase,[6],-3.75% [at 15.8 µM]
same,cytotoxicity,[8],-1.01% [at 15.8 µM]
same,cytotoxicity increase,[9],-2% [at 15.8 µM]
same,"activity change, negative = cytotoxicity",[10],1.11% [at 15.8 µM]
same,cytotoxicity increase,[11],-3.65% [at 15.8 µM]
same,cytotoxicity,[12],1.46% [at 15.8 µM]
same,cytotoxicity increase,[13],-1.39% [at 15.8 µM]
same,cytotoxicity increase,[20],-6.32% [at 15.8 µM]
same,"activity change, negative = cytotoxic",[14],1.78% [at 15.8 µM]
same,"activity change, negative = cytotoxicity",[15],14.6% [at 15.8 µM]
same,"activity change, negative = cytotoxicity",[16],6.68% [at 15.8 µM]
same,activity change,[17],"-10.6% [at 15.8 µM, hits give high values]"
C=CC(=O)OC,Potency,[1],inactive
same,Potency,[2],inactive
same,Potency,[3],inactive
same,max response,[4],0.596%
same,Potency,[5],inactive
same,Potency,[6],inactive
same,Potency,[7],inactive
same,Potency,[8],inactive
same,Potency,[9],inactive
same,Potency,[10],inactive
same,Potency,[11],inactive
same,Potency,[12],inactive
same,Potency,[13],inactive
same,Potency,[20],inactive
same,Potency,[14],inactive
same,Potency,[15],inactive
same,Potency,[17],inactive
same,Potency,[19],inactive
ClC=C(Cl)Cl,Potency,[1],inactive
same,Potency,[2],inactive
same,Potency,[3],inactive
same,max response,[4],18.6%
same,Potency,[5],inactive
same,Potency,[6],inactive
same,Potency,[7],inactive
same,Potency,[8],inactive
same,Potency,[9],inactive
same,Potency,[10],inactive
same,Potency,[11],inactive
same,Potency,[12],inactive
same,Potency,[13],inactive
same,Potency,[20],inactive
same,Potency,[14],inactive
same,Potency,[15],inactive
same,Potency,[17],inactive
same,Potency,[18],inactive
same,Potency,[19],inactive
CCc1ccc(C(=O)NN(C(=O)c2cc(C)cc(C)c2)C(C)(C)C)cc1,Potency,[1],inactive
same,Potency,[2],inactive
same,Potency,[3],inactive
same,max response,[4],-11.5%
same,Potency,[5],inactive
same,Potency,[6],inactive
same,Potency,[7],inactive
same,Potency,[8],inactive
same,Potency,[9],inactive
same,Potency,[10],inactive
same,Potency,[11],inactive
same,Potency,[12],inactive
same,Potency,[13],inactive
same,Potency,[20],inactive
same,Potency,[14],inactive
same,Potency,[15],inactive
same,Potency,[17],inactive
same,Potency,[18],inactive
same,Potency,[19],inactive
